Out of some 360,000 compounds screened, about 17,000 (4.7%) were called active. About 5% were inconclusive and are not listed. The entries come from a sample that favours actives as a whole. Values without a mark were called inactive. Rule as the data show it: active = activity change below about -50%; inconclusive = mostly about -30% to -49%; inactive = weaker than that. Where a SMILES comes first, the peptide text is derived from it. The star is where a group is joined. Bz = O=C(c1ccccc1)*
Test: qHTS for Inhibitors of Inflammasome Signaling: IL-1-beta AlphaLISA Primary Screen
Conditions: THP-1 LPS/ATP IL-1B secretion, 16 h; at 57.5 µM, hits give low values
Method in brief: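 Secreted IL-1B measured by AlphaLISA bead assay after 16 h compound exposure of THP-1 cells; compounds (final up to 57.5 uM) added 1 h before LPS (250 ng/mL) and ATP (1.25 mM) stimulation; lower signal means less secretion.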
% is scaled to controls: 0 for no effect and ±100 for the full control effect.

Compound	activity change
CCN(CC)S(=O)(=O)c1ccc(N2CCOCC2)c(NC(=O)c2ccc(=O)n(C)n2)c1	8.34%
Nc1ccccc1Sc1cc(Cl)nnc1Cl	4.28%
Cc1ccc(N(Cc2cc(=O)[nH]c3ccccc23)C(=O)CCl)cc1	-99.5% (active)
COc1ccc(-c2nc3cc(C)ccn3c2NC2CCCCC2)cc1SC1CCCCC1	-85% (active)
NC(N)=Nc1nc(-c2ccccc2)c2cc(Cl)ccc2n1	-81.6% (active)
COc1ccc2occ(C(=O)c3ccc(N=C(C)N(C)C)cc3)c2c1	-57% (active)
O=C(CSc1nnc(N2CCOCC2)n1-c1cccc(F)c1)N1CCN(c2ccccn2)CC1	2.69%
COc1ccc(NC(=O)CN2C(=O)CSc3ccc(S(=O)(=O)N4CCC(C)CC4)cc32)cc1	-67.1% (active)
CCOc1ccc(CCNC(=O)COC(=O)c2ccc(C)c(S(=O)(=O)N3CCOCC3)c2)cc1OCC	-2.62%
Clc1ccc2nc(-c3ccccc3)nc(C(Cl)Cl)c2c1	42.9%
O=C(Nc1cc(-c2nc3ncccc3o2)ccc1Cl)c1ccco1	4.47%
COc1cccc(CC(=O)Nc2nc(-c3ccc(OC)c(OC)c3)cs2)c1	-50.3% (active)
Cc1ccc2c(c1)C1CN(C)CCC1N2C(=O)c1ccccc1NS(=O)(=O)c1ccc(F)cc1C (stereo unspecified)	5.7%
O=C1OCCN1C(=O)[C@H]1[C@H](c2ccc(F)cc2)C(c2ccccc2)=NN1c1ccc(Br)cc1	-15.9%
O=S(=O)(c1cccc(C(F)(F)F)c1)N1c2ccccc2-n2cccc2C1c1cccnc1 (stereo unspecified)	41.9%
Cc1nn(-c2ccccc2)c(Cl)c1/C=C/C(=O)c1ccc(O)cc1	-94.5% (active)
COc1ccc(-n2cc(CN(C)Cc3n[nH]c(=O)[nH]3)c(-c3cccc(F)c3)n2)cc1	-3.96%
CC(C)c1cc(C(=O)N(C)C2CCCN(Cc3ccccc3F)C2)n(C)n1 (stereo unspecified)	41.9%
CC1(C(=O)NS(=O)(=O)c2cccc(OC(F)F)c2)CCN1C(=O)COc1ccc(Cl)cc1 (stereo unspecified)	48.6%

Compound	activity change
COc1ccc(N2CC(C(=O)NCCN3C(=O)S/C(=C\c4cccnc4)C3=O)CC2=O)c(OC)c1 (stereo unspecified)	-26.5%
Cn1c(CNC(=O)c2ccco2)nnc1SCC(=O)N1CCN(c2ccccc2)CC1	52%
CC(=O)c1c(C)[nH]c(C(=O)COC(=O)c2cccs2)c1C	17.9%
CCc1cc(=O)oc2cc(OCC(=O)N3CCCc4ccccc43)ccc12	-60.9% (active)
CCn1c(=S)[nH]c2cc(S(=O)(=O)N3CCOCC3)ccc21	46.6%
O=C(OC(C(=O)NC1CCCC1)c1ccc(F)cc1)c1ccno1 (stereo unspecified)	-4.45%
CC(NC(=O)c1ccc(N2CCNCC2)c([N+](=O)[O-])c1)C12CC3CC(CC(C3)C1)C2 (stereo unspecified)	-72.6% (active)
CN(CC(=O)NCC(c1ccccc1)N1CCCC1)S(=O)(=O)c1ccc(Cl)cc1 (stereo unspecified)	-22.9%
N#Cc1ccc(-c2nc3c(Cl)cc(C(F)(F)F)cn3c2Cc2ccccc2C(F)(F)F)cc1	23.1%
CC(=O)NC(c1ccccc1)c1nc(-c2ccccc2C)cs1 (stereo unspecified)	0.953%
Cc1ccc(-c2cc(C(=O)NC3CCN(Cc4ccccc4)CC3)c3ccccc3n2)cc1	-4.22%
CC(O)CN(Cc1ccc(Cl)cc1)CC(C)O (stereo unspecified)	-2.11%
CCCCc1nc2ccc(F)cc2cc1C	8.78%
Nc1nc(NC(=O)/C=C/c2ccc(F)cc2)nn1-c1ccccc1	-2.85%
Cn1c(Nc2ccc(F)cc2)nc2cc(-c3ccsc3)sc2c1=O	19.8%
COc1ccc(C2(C)NC(=O)N(CC(=O)c3ccc4c(c3)OCO4)C2=O)cc1 (stereo unspecified)	6.28%
COc1cc2c(cc1CNC[C@H]1O[C@@H](n3cnc(C(N)=O)n3)[C@H](O)[C@@H]1O)OCO2	3.97%
COc1ccc(NS(=O)(=O)c2ccc(NC(=S)NC(=O)/C=C/c3ccc(C)cc3)cc2)nn1	-26.8%
CC(Sc1nc2c([nH]c3ccccc32)c(=O)n1C)c1ccccc1 (stereo unspecified)	27.7%

Compound	activity change
Cc1cccc(-c2nc(Nc3ccc(O)cc3)c3ccccc3n2)c1	-81.3% (active)
CCc1c(C)sc(NC(=O)c2cccs2)c1C(N)=O	-92.1% (active)
CCOc1ccc2nc(C(=O)N3CCCC(C)C3)sc2c1 (stereo unspecified)	-10.2%
c1ccc(C(c2ccccc2)N2CCN(Cc3nnnn3C3CCCCC3)CC2)cc1	20.1%
O=C(NC(Cc1ccccc1)C(=O)N1CCCC1C(=O)O)c1ccccc1 (stereo not drawn) (Bz-Phe-Pro-OH; configuration not given here)	6.95%
COc1ccc(-c2nnc(SC(C)C(=O)NC3CC3)o2)cc1 (stereo unspecified)	-5.66%
Cc1cc(O)ccc1NC1=CC(=O)CC(C)(C)C1	-0.895%
O=C1OCCN1C(=O)[C@H]1[C@H](c2ccc(Cl)cc2)C(c2cccc(Cl)c2)=NN1c1ccc(Br)cc1	-23.1%
Cc1[nH]c(N)nc(=S)c1CCCNc1ccccc1	5.82%
S=c1[nH]nc(-c2cccs2)n1/N=C/c1cccs1	2.13%
Cc1cc(C)c2nc(N(CCN(C)C)C(=O)/C=C/c3cccs3)sc2c1	16.5%
COc1ccc(S(=O)(=O)N(C)CC(=O)NCCCN2CCOCC2)cc1Cl	25.8%
CCCCc1ccc(NC(=O)NCc2cccnc2)cc1	-8.19%
COCOCCn1cc(CN2CCS(=O)(=O)N(Cc3ccc(-c4cccc(N(C)C)c4)cc3)C(CC(C)C)C2=O)nn1 (stereo unspecified)	-1.55%
Cc1cc(=O)oc2c3c(cc(OCC(=O)NCCC(=O)N[C@@H](C)C(=O)O)c12)OC(C)(C)CC3	-0.546%
O=C(NCCc1ccc(F)cc1)c1n[nH]c2ccccc12	29.4%
O=C1[C@H]2[C@@H](c3ccc(Cl)cc3)N3C(=O)N(c4cccc(F)c4)C(=O)[C@@]3(Cc3ccccc3)[C@H]2C(=O)N1C1CCCCC1	-4.9%
O=NN(CCCl)C(=O)NCCc1cccc[n+]1[O-]	15%

Reference: PubChem BioAssay AID743279 (National Center for Advancing Translational Sciences (NCATS), 2014)
